# Biological target: Fibroblast growth factor receptor 3 (Homo sapiens) (UniProt P22607)
# Conditions: at 10 µM
# Fibroblast growth factor receptor 3 (Homo sapiens), sequence (P22607 23-806 limits assumed): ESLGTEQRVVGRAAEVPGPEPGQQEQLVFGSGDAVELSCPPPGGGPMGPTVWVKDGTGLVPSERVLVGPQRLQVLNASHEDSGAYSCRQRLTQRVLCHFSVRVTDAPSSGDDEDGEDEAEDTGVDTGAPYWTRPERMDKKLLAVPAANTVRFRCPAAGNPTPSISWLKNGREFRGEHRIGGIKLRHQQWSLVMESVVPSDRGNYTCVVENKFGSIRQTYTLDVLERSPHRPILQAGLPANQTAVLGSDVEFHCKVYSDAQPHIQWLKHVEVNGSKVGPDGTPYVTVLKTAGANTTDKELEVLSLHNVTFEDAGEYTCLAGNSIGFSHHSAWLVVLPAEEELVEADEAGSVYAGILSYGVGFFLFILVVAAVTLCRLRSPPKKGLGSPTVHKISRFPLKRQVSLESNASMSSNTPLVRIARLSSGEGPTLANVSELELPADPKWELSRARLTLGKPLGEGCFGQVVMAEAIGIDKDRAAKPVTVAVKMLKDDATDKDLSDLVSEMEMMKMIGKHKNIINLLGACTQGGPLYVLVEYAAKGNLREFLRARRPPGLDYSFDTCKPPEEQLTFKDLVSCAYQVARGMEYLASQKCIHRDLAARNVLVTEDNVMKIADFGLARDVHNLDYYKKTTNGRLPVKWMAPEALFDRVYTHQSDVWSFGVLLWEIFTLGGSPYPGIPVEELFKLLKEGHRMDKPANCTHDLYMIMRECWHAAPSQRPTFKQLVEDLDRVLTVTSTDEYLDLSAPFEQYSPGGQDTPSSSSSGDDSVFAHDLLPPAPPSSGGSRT
row,Structure (SMILES),residual activity [%]
1,O=c1cc(N2CCOCC2)oc2c(-c3ccccc3)cccc12,73
2,CSc1nc(-c2ccc(F)cc2)c(-c2ccnc(NC(C)c3ccccc3)c2)[nH]1 (configuration not stated),78
3,O=C(O)/C=C/c1cc(Br)c(Br)c(Br)c1Br,99
4,COc1ccc(-c2cnc3c(-c4ccsc4)cnn3c2)cc1,124
5,COc1cc2c(cc1OC)-c1n[nH]c(Nc3cccc(F)c3)c1C2,67
6,CN([C@@H](Cc1ccc(OS(=O)(=O)c2cccc3cnccc23)cc1)C(=O)N1CCN(c2ccccc2)CC1)S(=O)(=O)c1cccc2cnccc12,58
7,COc1ccc2c(c1)c(C1=C(c3c[nH]c4ccccc34)C(=O)NC1=O)cn2CCCN(C)C,13
8,COc1ccc(CNC(=O)Nc2ncc([N+](=O)[O-])s2)cc1,113
9,O=C1Cc2c([nH]c3ccc([N+](=O)[O-])cc23)-c2ccccc2N1,109
10,COc1cc2nccc(Oc3ccc(NC(=O)Nc4cc(C)on4)c(Cl)c3)c2cc1OC,28
11,Nc1nc(Nc2ccc(S(N)(=O)=O)cc2)nn1C(=O)c1c(F)cccc1F,4
12,O=S(=O)(NCCNC/C=C/c1ccc(Br)cc1)c1cccc2cnccc12,80
13,COc1cc2ncnc(Nc3cccc(Cl)c3)c2cc1OC,74
14,CC(C)[C@H](CO)Nc1nc(Nc2cc(N)cc(Cl)c2)c2ncn(C(C)C)c2n1,20

# Biological target: Fibroblast growth factor receptor 4 (Homo sapiens) (UniProt P22455)
# Sequence (P22455 22-802 limits assumed): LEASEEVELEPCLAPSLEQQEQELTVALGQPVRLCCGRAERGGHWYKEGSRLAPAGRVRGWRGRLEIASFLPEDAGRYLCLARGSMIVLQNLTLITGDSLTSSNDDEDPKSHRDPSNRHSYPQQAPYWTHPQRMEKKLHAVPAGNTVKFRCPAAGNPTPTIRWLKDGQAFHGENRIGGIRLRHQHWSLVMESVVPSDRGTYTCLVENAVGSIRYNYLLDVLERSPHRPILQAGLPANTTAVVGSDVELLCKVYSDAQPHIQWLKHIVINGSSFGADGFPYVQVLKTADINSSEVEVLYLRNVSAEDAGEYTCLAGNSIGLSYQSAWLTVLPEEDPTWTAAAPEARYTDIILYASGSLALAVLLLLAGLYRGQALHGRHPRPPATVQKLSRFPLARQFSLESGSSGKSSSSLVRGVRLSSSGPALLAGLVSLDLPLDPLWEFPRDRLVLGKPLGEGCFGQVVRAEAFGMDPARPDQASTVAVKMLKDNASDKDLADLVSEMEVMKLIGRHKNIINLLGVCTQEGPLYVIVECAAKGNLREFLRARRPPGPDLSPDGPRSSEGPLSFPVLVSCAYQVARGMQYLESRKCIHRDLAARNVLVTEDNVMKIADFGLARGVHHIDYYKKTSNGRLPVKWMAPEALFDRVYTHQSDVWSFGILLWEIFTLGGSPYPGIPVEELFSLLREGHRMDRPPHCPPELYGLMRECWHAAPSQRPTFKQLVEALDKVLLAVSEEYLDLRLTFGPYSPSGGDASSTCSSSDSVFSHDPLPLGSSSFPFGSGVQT
# Conditions: at 1 µM
row,Structure (SMILES),residual activity [%]
1,Nc1n[nH]c2nc3ccccc3nc12,120
2,CC(C)(C)c1nc2c3ccc(F)cc3c3c(=O)[nH]ccc3c2[nH]1,119
3,COc1cc2c(cc1OC)-c1n[nH]c(Nc3cccc(F)c3)c1C2,117
4,COc1ccc(COc2ccc(Cc3cnc(N)nc3N)cc2OC)cc1,131
5,COc1ccc2c(c1)c(C1=C(c3c[nH]c4ccccc34)C(=O)NC1=O)cn2CCCN(C)C,120
6,CCCC(=O)Oc1ccc2[nH]c(C(=O)c3cc4ccccc4[nH]3)cc2c1,125
7,Nc1ncnc2[nH]nc(Nc3ccc(F)cc3)c12,98
8,O=C1Cc2c([nH]c3ccc([N+](=O)[O-])cc23)-c2ccccc2N1,112
9,N#C/C(=C1/Nc2ccccc2S1)c1ccnc(NCCc2cccnc2)n1,117
10,COc1cc2nccc(Oc3ccc(NC(=O)Nc4cc(C)on4)c(Cl)c3)c2cc1OC,76
11,Nc1nc(Nc2ccc(S(N)(=O)=O)cc2)nn1C(=O)c1c(F)cccc1F,99
12,NC(=O)c1ccc(-c2nc(-c3ccc4c(c3)OCCO4)c(-c3ccccn3)[nH]2)cc1,122
13,O=C(Nc1nc2ccccc2n1CCN1CCOCC1)c1cccc([N+](=O)[O-])c1,114
